The list is not random: actives were taken first. Their share in the collection is about 12%.
JMJD2A Tudor inh: JMJD2A Tudor domain (human) inhibition; AlphaScreen JMJD2A-Tudor / H3K4me3 peptide binding; actives 4.4% (n = 390,000); O75164; Potency, µM (doses to about 114 µM), for the others: at the top dose activity change, negative = inhibition, actives largely listed as inhibitors; AID 504339; also: % is scaled to controls: 0 for no effect and ±100 for the full control effect; nearly all actives have a fitted effect of over 50% in size
Sfp PPTase inh: blocks B. subtilis Sfp PPTase activity; Q9F4F7; Biochemical Sfp PPTase activity, qHTS; Potency, µM, for the others: largest response in the series, negative = inhibition, hits mostly inhibitors; actives 3.5% (n = 310,000); AID 1490;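 also: the enzyme is Sfp with the accession as filed and its product quenches rhodamine fluorescence; 0% = enzyme reaction without inhibitor and -100% = no enzyme wells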
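Fluorescence-quenching assay with 15 nM Sfp, 5 uM rhodamine-CoA and 12.5 uM BHQ-2-labelled ybbR peptide in pH 7.6 Hepes/MgCl2 buffer. Enzyme was pre-incubated with compound for 15 min at room temperature. Rate was taken from the 30-min fluorescence change (525/598 nm).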
BAZ2B block: BAZ2B (human) inhibition; AlphaScreen BAZ2B-H3K14Ac peptide displacement; Potency, µM (highest dose often 114 µM), without a hit: top-dose activity change, negative = inhibition, most hits filed as inhibitors; actives 4.4% (n = 360,000); AID 504333; also: % is scaled to controls: 0 for no effect and ±100 for the full control effect; nearly all actives have a fitted effect of over 60% in size
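AlphaScreen displacement of biotin-H3(5-23)K14Ac peptide (50 nM final) from BAZ2B (50 nM final) in PBS pH 7.4, 0.01% Tween-20; complex preformed 30 min RT, then compounds (top 110 uM) 30 min RT, beads 20 min dark.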
HP1b binding inh: HP1-beta chromodomain-methylated histone interaction inhibition | AID 540317 | AlphaScreen HP1-beta / biotin-H3K9me3 peptide binding | P83916 | actives 0.56% (n = 390,000) | Potency, µM (titrated, usually from 114 µM), for inactives: at the highest dose activity change, negative = inhibition, usual class: inhibitors; also: nearly all actives have a fitted effect of over 70% in size
Target sequence (P83916 whole entry, looked up): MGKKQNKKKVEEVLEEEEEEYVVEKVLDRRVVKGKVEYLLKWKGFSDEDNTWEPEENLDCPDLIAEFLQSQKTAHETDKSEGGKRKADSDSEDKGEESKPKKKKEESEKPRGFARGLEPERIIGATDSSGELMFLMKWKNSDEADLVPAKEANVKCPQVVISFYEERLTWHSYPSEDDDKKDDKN
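Compound inhibition of the preformed complex between 50 nM HP1-beta and 50 nM biotinylated H3K9me3 peptide was read by AlphaScreen. Buffer was PBS pH 7.4 with 0.01% Tween-20. Incubations ran 30 min at room temperature, with 10 ug/mL donor/acceptor beads.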
G9a inh: blocks human histone lysine methyltransferase G9a | G9a H3K9 monomethylation, AlphaScreen, 2 h | Potency, µM (titrated, usually from 102 µM), for the others: at the top dose activity, negative = inhibition, actives largely listed as inhibitors | actives 8.8% (n = 350,000) | AID 504332; also: % is scaled to controls: 0 for no effect and ±100 for the full control effect; nearly all actives have a fitted effect of over 75% in size
Target sequence (Q96KQ7 913-1193 limits assumed): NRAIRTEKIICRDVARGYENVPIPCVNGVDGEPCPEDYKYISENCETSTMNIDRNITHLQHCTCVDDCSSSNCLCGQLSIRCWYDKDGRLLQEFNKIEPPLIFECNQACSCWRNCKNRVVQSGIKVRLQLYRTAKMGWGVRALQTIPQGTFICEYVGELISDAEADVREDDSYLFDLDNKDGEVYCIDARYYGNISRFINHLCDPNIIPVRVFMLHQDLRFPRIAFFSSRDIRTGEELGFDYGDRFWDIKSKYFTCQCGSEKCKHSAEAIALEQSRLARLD
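Readings reflect AlphaScreen signal from monomethyl-H3K9 antibody detection. HMT at 20 nM; substrate b-H3K9 500 nM; cofactor SAM 20 uM; 2 h RT reaction; compounds tested as titrations in qHTS with 15 min preincubation.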
L3MBTL1 block: L3MBTL1 (human) inhibition. AlphaScreen L3MBTL1–H3K9me1 peptide binding. Potency, µM (titrated, usually from 57.1 µM), for inactives: top-dose activity, negative = inhibition, actives largely listed as inhibitors. actives 0.66% (n = 230,000). AID 485360; also: % is scaled to controls: 0 for no effect and ±100 for the full control effect; nearly all actives have a fitted effect of over 60% in size
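L3MBTL1 (50 nM) pre-complexed 30 min with biotinylated H3(1-15)K9me1 peptide (75 nM), then compounds added for 30 min at room temperature; AlphaScreen streptavidin donor/nickel chelate acceptor beads (10 ug/mL final) read after 30 min dark incubation.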
The depositor's hits bear a star; ? = inconclusive; . = no result given; ! = not active in a repeat; [ ] = dose if it differs, or a comment. Calls follow the shape of the dose curve; as a rule, active = well fitted curve in the direction sought with a large enough effect; inconclusive = small, poorly fitted or top-dose-only effect, or another doubt; inactive = no such curve, though single readings can be large; an effect the other way counts as inactive or inconclusive. Potency is read from the fitted curve at half-maximal effect.

SMILES	JMJD2A Tudor inh	Sfp PPTase inh	BAZ2B block	HP1b binding inh	G9a inh	L3MBTL1 block
CC1(C)NC(=O)N(CC(=O)OCC(=O)NC(=O)c2ccccc2)C1=O	-7.6%	.	10.0%	17.8%	39.8µM*	-0.1%
c1ccc(C(c2cccs2)c2c[nH]c3ccccc23)cc1 (centres undefined)	-26.3%	.	-30.8%	15.0%	?	.
Cc1ccc(NC(=O)c2nc(S(=O)(=O)Cc3ccc(F)cc3)ncc2Cl)cc1C	-5.0%	.	-8.0%	91.7%	7.3%[59 µM]	.
CCOC(=O)c1cc(-c2ccc(OC)cc2)n(CCC(=O)Nc2cccc(C(C)=O)c2)c1C	-6.4%	.	2.0%	-8.9%	-4.8%[59 µM]	.
CCOC(=O)N1CCN(C(=O)c2ccc3c(c2)N(CC)CCS3)CC1	-13.6%	50.1µM*	-7.3%	35.7%	35.5µM*	.
Cc1ccc2c(ccc(=S)n2C)c1	-18.6%	-16.0%	?	39.0%	39.8µM*	.
COc1ccccc1CNC(=O)CCCCn1c(=O)c2ccccc2n(CC(=O)Nc2c(C)cc(C)cc2C)c1=O	-10.6%	.	-0.2%	11.6%	10.2%[59 µM]	.
COc1ccc(C=O)cc1Cn1ccnc1	-15.0%	2.1%	-9.2%	19.0%	-6.3%	-1.0%
COc1ccc(Cl)cc1NC(=O)CSc1nc2ccccc2nc1N1CCCCC1	38.5%	.	5.0%	98.0%	71.0%[59 µM]	.
COc1ccc2c(c1)C(=O)[C@@H](OC(=O)NS(=O)(=O)c1ccc(F)cc1)[C@H](c1ccc(OC)c(Br)c1)O2	.	-4.7%	.	.	.	.
C#CCOCCOCCOCCNc1nc(N2CCN(C(=O)[C@H](CCCN=C(N)N)n3cc(C(N)[C@@H](C)CC)nn3)CC2)nc(N2CCN(C(=O)[C@H](CCCCN)n3cc([C@@H](N)CC(N)=O)nn3)CC2)n1 (some centres undefined)	89.1µM*	.	.	32.7%	.	4.3%
Brc1ccccc1OCCCCn1cnc2ccccc21	-6.9%	3.6%	-23.0%	26.1%	1.7%[12.7 µM]	-1.1%
CCN1CCN(C(c2ccccc2)c2sc3nc(C)nn3c2O)CC1 (centres undefined)	-3.5%	5.9%	5.9%	47.5%	25.3%[12.7 µM]	.
CC1CNCCN1S(=O)(=O)c1cccc2cnccc12 (centres undefined)	-28.3%	26.1%	?	33.5%	11.2µM*!	7.3%
Cc1cc(SCNC(=O)c2ccccc2)ncn1	28.2µM*	25.1µM*	-38.7%	?	?	.
COc1cc(OC)c(-c2nn3c(-c4ccco4)nnc3s2)cc1OC	-32.6%	2.8%	-8.3%	-22.0%	44.7µM*	-10.5%
COc1ccc(Cc2cnc(N)nc2N)cc1OC	.	-1.5%	.	.	-4.9%[12.7 µM]	.
Cc1c([N+](=O)[O-])cc(C(=O)Oc2cccc(C(=S)N3CCOCC3)c2)cc1[N+](=O)[O-]	-31.3%	9.7%	?	13.1%	15.8µM*	-7.8%
CCN(CCCNC(=O)CN1C(=O)COc2ccccc21)c1cccc(C)c1	?	2.1%	?	-24.0%	22.4µM*	.
CCOC(=O)C1=NN(c2ccccc2)C(=O)C1	-4.8%	0.6%	-37.3%	24.1%	.	-17.4%
CN(CC1CCOCC1)C(=O)CC1C(=O)NCCN1CC(c1ccccc1)c1ccccc1 (centres undefined)	-11.8%	-2.2%	-9.8%	17.5%	89.1µM*	.
CCc1ccc(NC(=O)N2c3ccccc3Sc3ccccc32)cc1	3.1%	.	4.2%	30.2%	4.8%[59 µM]	.
COc1ccc(NC(=O)Cn2c(=O)n(Cc3nc(-c4ccccc4)no3)c(=O)c3cc4c(cc32)OCO4)c(OC)c1	-4.5%	.	-2.2%	36.2%	-9.4%[59 µM]	.
Cc1cccc(Oc2nc(-c3ccccn3)nc3ccccc23)c1	-26.9%	70.8µM*	-23.6%	20.9%	-1.4%	?
CN1C(=O)Nc2cccc3cccc1c23	-6.4%	-4.9%	-20.3%	16.9%	-13.9%	.
SMILES	JMJD2A Tudor inh	Sfp PPTase inh	BAZ2B block	HP1b binding inh	G9a inh	L3MBTL1 block
Fc1ccccc1-c1csc(-c2cccnc2)n1	51.9%	8.2%	87.6%	135.4%	-14.0%	.
CC(C)NCC(O)Cn1c2c(c3ccccc31)CCc1c-2cnn1-c1ccccc1 (centres undefined)	50.1µM*	?	?	?	?	-10.9%
O=C1C(Cc2ccccc2)C(c2ccccc2)N1c1ccccc1 (centres undefined)	49.2%	1.2%	24.5%	81.1%	60.5%[12.7 µM]	6.4%
O=C1C(Cl)=C(NCC2CCCO2)C(=O)N1C1CCCCC1 (centres undefined)	0.0%[57.1 µM]	39.8µM*	-2.8%	77.3%	-3.1%[0.0925 µM]	36.8%
Cc1cc(C)cc(OCCN2CCOCC2)c1	28.2µM*	-12.3%	-31.0%	?	11.2µM*	.
Cc1cnn(CCC(=O)NNC(=S)Nc2ccccc2)c1	-1.5%	-8.9%	-2.1%	36.9%	-3.2%[59 µM]	4.9%
CC(Oc1ccc(Cl)cc1)C(=O)Nc1ccc(S(=O)(=O)Nc2nccs2)cc1 (centres undefined)	-18.5%	28.2%	-18.8%	-3.5%	-2.1%[59 µM]	.
COC(=O)c1ccccc1OCCCN(C)C	89.1µM*	?	79.4µM*	?	8.91µM*	-4.7%
CO[C@H]1C=CO[C@@]2(C)Oc3c(C)c(O)c4c(O)c(c5c(c4c3C2=O)NC2(CCN(CC(C)C)CC2)N=5)=NC(=O)C(C)=CC=C[C@H](C)[C@H](O)[C@@H](C)[C@@H](O)[C@@H](C)[C@H](OC(C)=O)[C@@H]1C	.	8.7%	39.8µM*	.	?	.
O=C(O)CC/C(=C\c1ccc(N2CCCC2)c([N+](=O)[O-])c1)c1nc2ccccc2s1	-35.2%[57.1 µM]	-19.1%	39.8µM*	?	12.6µM*	-25.7%
CCCC(=O)n1nc(-c2ccco2)nc1SCc1ccccc1	40.7%	50.1µM*	87.0%	29.3%	22.1%	11.5%
N#Cc1c(-c2ccco2)cc(-c2ccc(F)cc2)nc1N	-23.7%	28.2µM*	-10.6%	54.2%	?	.
CCOc1ccccc1NC(=O)CSC1=NN2CCCC(=O)N=C2S1	1.4%	22.1%	-36.9%	17.5%	39.8µM*	.
COCCn1c(=O)c(-c2cccc(C#N)c2)nc2cnc(N(C)C)nc21	.	21.9%	.	.	8.2%[0.501 µM]	.
COc1ccc(CNCc2cn(-c3cccc(F)c3)nc2-c2ccc(C)o2)cc1	?	?	?	-8.1%	44.7µM*	-1.2%
O=C(O)CCC1CCCC1	.	22.3%	.	.	.	.
CC(=O)c1cccc(NC(=S)N2CCN(S(=O)(=O)c3ccccc3)CC2)c1	-15.3%	-22.3%	-20.5%	?	44.7µM*	.

Screening results as filed in PubChem BioAssay.
